In PubChem BioAssay (NCATS):
Results filed as inconclusive are left out. Calls of active or inactive are those of the source. Calls come from the whole dose curve; as a rule, active = well fitted curve in the direction sought with a large enough effect; inconclusive = small, poorly fitted or top-dose-only effect, or another doubt; inactive = no such curve, though single readings can be large; an effect the other way counts as inactive or inconclusive.

Legend:
[1] = HPAF-II 24hr Apoptosis Induction qHTS against the NCATS CANVASS Library (AID 1347356); note: 0% is about no effect
Summary of the method: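 500 HPAF-II cells/well; compounds in 11-pnt qHTS; 24 h, 37 C/5% CO2; Caspase-Glo 3/7 added, 15 min RT dark; luminescence read. Doxorubicin control.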

[2] = HEK293 18hr Apoptosis Induction qHTS against the NCATS CANVASS Library (AID 1347357); note: 0% is about no effect
Summary of the method: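 Cells seeded at 500/well in DMEM + 10% FBS. Compounds pinned, 11 concentrations. 18 h, 37 degrees C/5% CO2. Caspase-Glo 3/7 added, 15 min RT dark, luminescence read.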

[3] = HEK293 24hr Apoptosis Induction qHTS against the NCATS CANVASS Library (AID 1347359); note: 0% is about no effect
Summary of the method: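 HEK293 cells (500/well, DMEM + 10% FBS) were exposed to compounds in an 11-point series for 24 hours at 37 degrees C, then caspase-3/7 activity was read by Caspase-Glo DEVD luciferase luminescence after 15 min.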

[4] = HEK293 12hr Apoptosis Induction qHTS against the NCATS CANVASS Library (AID 1347361); note: 0% is about no effect
Summary of the method: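 Cells are seeded, dosed with an 11-point compound series and incubated 12 hours. Caspase-3/7 activity is detected by luminescent DEVD-substrate reagent after 15 minutes at room temperature.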

[5] = tested on: NAD(P)H diaphorase (Clostridium kluyveri); assay: Diaphorse counterscreen qHTS: Assay Interference Panel against the NCATS CANVASS Library (AID 1347362); note: 0% is about no effect
Summary of the method: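 Clostridium kluyveri diaphorase in PBS with 0.01% Tween-20 was preincubated 15 min at room temperature in the dark with compounds (11-point series). Resorufin fluorescence (ex 525/20, em 598/25) was read 5 min after adding resazurin/NADH.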

[6] = target: Luciferin 4-monooxygenase (Photinus pyralis) (UniProt P08659); assay: Firefly luciferase counterscreen qHTS: Assay Interference Panel against the NCATS CANVASS Library (AID 1347363); note: series mostly up to about 57 µM; 0% is about no effect
Summary of the method: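 Purified P. pyralis luciferase was added to compounds (11-point series) preincubated 15 min at room temperature with substrate containing 0.013 mM D-luciferin and 0.013 mM ATP; luminescence was read after 5 min.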

[7] = KB-3-1 Cancer Cell Toxicity qHTS against the NCATS CANVASS Library (AID 1347366); note: nearly all actives have a fitted effect of over 75% in size; note: potency is the fitted concentration of half-maximal effect; for activity change, negative = cytotoxicity: series mostly up to about 46 µM; % is set by controls: 0 for no effect and ±100 for the full control effect
Summary of the method: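 Luminescence from CellTiter-Glo (10 min, room temperature) measured KB-3-1 viability after 72 hr compound exposure at 37C. Cells were seeded at 500/well and tested in an 11-point series.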

[8] = G06 Cancer Cell Toxicity qHTS against the NCATS CANVASS Library (AID 1347368); note: nearly all actives have a fitted effect of over 60% in size; note: potency is the fitted concentration of half-maximal effect; for activity change, negative = cytotoxic: series mostly up to about 46 µM; % is set by controls: 0 for no effect and ±100 for the full control effect
Summary of the method: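 ATP luminescence (CellTiterGlo) readout of cytotoxicity. Canine G06 glioma cells, 500/well, 72 hr incubation at 37C with compounds; bortezomib titration served as control.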

[9] = MCF7 Cancer Cell Toxicity qHTS against the NCATS CANVASS Library (AID 1347369); for activity change, negative = cytotoxicity: series mostly up to about 46 µM; % is set by controls: 0 for no effect and ±100 for the full control effect
Summary of the method: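 Cells seeded at 500/well, then compound pinned. Plates incubated 72 hr at 37C, 5% CO2. CellTiterGlo added; luminescence read.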

[10] = qHTS for ATAD5 Antagonist screened against the NCATS CANVASS Library (AID 1347370); note: nearly all actives have a fitted effect of over 65% in size; note: potency is the fitted concentration of half-maximal effect;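 for activity change, negative = inhibition: HEK293T cells carrying an ATAD5 luciferase reporter co-treated with 10 µM 5-fluorouridine; series mostly up to about 46 µM; % is set by controls: 0 for no effect and ±100 for the full control effect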
Summary of the method: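 HEK293T-ATAD5 luc reporter, 2000 cells/well; 5hr attach; cpd + 10 uM 5-FUrd; 16hr 37C, 5% CO2. Readouts: CellTiter-Fluor fluorescence (1hr), then Amplite luciferase luminescence (30min RT).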

[11] = J3T Cancer Cell Toxicity qHTS against the NCATS CANVASS Library (AID 1347371); note: potency is the fitted concentration of half-maximal effect
Summary of the method: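 Dog glioma J3T, 500 cells/well; cpd 11-pt qHTS; 72 hr, 37C/5% CO2; CellTiterGlo ATP luminescence readout.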

[12] = 10-beta competent E. coli microbial cell viability qHTS against the NCATS CANVASS Library (AID 1347376); note: series mostly up to about 46 µM; 0% is about no effect
Summary of the method: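 Luminescence from BacTiter-Glo ATP detection served as the viability read-out; bacteria (0.2 OD) had been incubated overnight at 37C with pin-transferred compounds at 11 concentrations.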

[13] = qHTS for H2AX Agonists against the NCATS CANVASS Library (AID 1347378);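 note: phospho-H2AX S139 level in CHO-K1 lysates by TR-FRET emission ratio; 0% is about no effect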
Summary of the method: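 CHO-K1, 1000 cells/well, o/n 37C; cpd several conc, 3 hr 37C, 0.76% DMSO; lyse 30 min RT; cryptate anti-pH2AX(S139) + d2 anti-H2AX, 24 hr RT; HTRF 665/620.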

[14] = qHTS for Inflammasome Signaling Inhibitors: IL-1-beta AlphaLISA screen against the NCATS CANVASS Library (AID 1347379);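 note: human THP-1 cells primed with LPS then triggered with ATP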;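 for Potency: secreted IL-1B measured as AlphaLISA emission at 615 nm; potency is the fitted concentration of half-maximal effect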;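 for activity change, negative = inhibition: secreted IL-1B measured as AlphaLISA emission at 615 nm; % is set by controls: 0 for no effect and ±100 for the full control effect; lower signal means less IL-1B release which is the wanted effect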
Summary of the method: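 THP-1, 1 hr compound pre-incubation, then LPS 250 ng/mL + ATP 1.25 mM (final); 16 hr total with compound; IL-1B AlphaLISA, ex 680/em 615 nm; 11-point qHTS, up to 57.5 uM final.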

[15] = Inflammasome Signaling qHTS Counterscreen: IL-1-beta AlphaLISA counterscreen against the NCATS CANVASS Library (AID 1347381);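 note: cell-free check with purified IL-1β in medium and no THP-1 cells; series mostly up to about 57 µM; 0% is about no effect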
Summary of the method: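 Here, no cellular stimulation occurs; compounds in an 11-point series meet 4 pg purified IL-1-beta directly. Bead-based AlphaLISA detection follows (1 h acceptor/antibody, then 30 min donor, dark, room temperature), with excitation at 680 nm.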

[16] = qHTS for activators of dead-cell proteases activity screened against the NCATS CANVASS Library (AID 1347392);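 note: luminescence from protease leaking out of membrane-damaged cells cleaving impermeant substrate; rising signal means more cytotoxicity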; note: potency is the fitted concentration of half-maximal effect; for activation (cytotoxicity): 0% is about no effect
Summary of the method: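 Cytotoxicity in HepG2 cells was assessed by released protease cleaving AAF-aminoluciferin, with luminescence as signal. Exposure lasted 5 h at 37C across an 11-point series.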

[17] = Redox Reaction Profiling qHTS: Assay Interference Panel against the NCATS CANVASS Library (AID 1347401); note: potency is the fitted concentration of half-maximal effect;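 for activation (redox signal): 100% = activation by 2 µM chloranil control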
Summary of the method: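 Quantitative HTS over an 11-point series was run in HEPES pH 7.3 with 50 mM NaCl, 200 uM DTT and 5 uM resazurin. Initial and 15-min resorufin fluorescence readings were taken.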

[18] = HPAF-II 18hr Apoptosis Induction qHTS against the NCATS CANVASS Library (AID 1347360); note: 0% is about no effect
Summary of the method: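 Seed HPAF-II cells at 500/well in DMEM + 10% FBS, pin-transfer compounds, incubate 18 hours at 37 degrees C/5% CO2, add Caspase-Glo 3/7 reagent, wait 15 min, read luminescence.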

[19] = Cytotoxicity qHTS for assessment of Hepg2 cells membrane integrity screened against the NCATS CANVASS Library (AID 1347387)
Summary of the method: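 LDH release read by fluorescence (560 nm ex/590 nm em) after CytoTox-ONE addition and 10 min RT; signal tracks lysed cells. HepG2, 2000 cells/well, plated overnight; compound 5 hr, 37C, 5% CO2, final 0.59 nM - 46 uM, 11 points.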

[20] = HPAF-II 12hr Apoptosis Induction qHTS against the NCATS CANVASS Library (AID 1347358); note: 0% is about no effect
Summary of the method: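 Caspase-Glo 3/7 luminescence (DEVD substrate) reports caspase activity in HPAF-II cells after 12 h compound treatment at 37 degrees C. Compounds were tested in an 11-point series. Doxorubicin served as control.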

Sequence of Luciferin 4-monooxygenase (Photinus pyralis) (P08659 whole entry, looked up): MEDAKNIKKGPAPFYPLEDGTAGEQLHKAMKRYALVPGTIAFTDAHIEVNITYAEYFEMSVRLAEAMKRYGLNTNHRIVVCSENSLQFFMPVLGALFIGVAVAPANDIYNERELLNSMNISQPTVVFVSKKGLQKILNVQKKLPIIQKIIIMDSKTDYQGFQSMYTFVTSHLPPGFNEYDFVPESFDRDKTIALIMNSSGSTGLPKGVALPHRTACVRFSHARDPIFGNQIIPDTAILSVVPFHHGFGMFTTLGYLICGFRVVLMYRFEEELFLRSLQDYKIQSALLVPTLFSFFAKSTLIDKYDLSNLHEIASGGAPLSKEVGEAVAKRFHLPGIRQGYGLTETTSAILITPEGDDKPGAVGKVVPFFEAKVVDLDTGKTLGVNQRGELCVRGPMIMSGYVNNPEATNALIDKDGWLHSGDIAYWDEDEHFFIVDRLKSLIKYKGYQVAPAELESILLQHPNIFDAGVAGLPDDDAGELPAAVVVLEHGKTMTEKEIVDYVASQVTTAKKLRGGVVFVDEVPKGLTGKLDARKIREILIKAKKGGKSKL

CO/C=C/C(=O)c1cc2cnc3c(N)cc(=NC(=O)C(C)C)c([nH]1)c23
inactive: outcome [1] | Potency [2] | Potency [3] | outcome [4] | Potency [5] | Potency [6] | Potency [9] | outcome [12] | Potency [13] | outcome [15] | Potency [17]
active: Potency [7] 590 nM | Potency [8] 132 nM | Potency [10] 741 nM | Potency [11] 743 nM | Potency [14] 968 nM | Potency [16] 23400 nM

CCC(=O)N[C@@H](C[C@H](C)C(Cl)(Cl)Cl)C(=O)N1C(=O)C=C(OC)[C@@H]1C[C@H](C)CCl
inactive: outcome [1] | Potency [2] | Potency [3] | Potency [18] | outcome [4] | Potency [5] | Potency [6] | Potency [7] | Potency [8] | Potency [9] | Potency [10] | Potency [11] | outcome [12] | Potency [13] | Potency [14] | outcome [15] | outcome [19] | Potency [17]

COc1c(O)cc2c(c1O)C(=O)c1c(coc1C)C2=O
inactive: outcome [1] | Potency [2] | Potency [20] | Potency [3] | Potency [18] | outcome [4] | Potency [5] | Potency [6] | Potency [7] | Potency [9] | Potency [10] | Potency [11] | outcome [12] | Potency [13] | Potency [14] | outcome [15] | outcome [19] | Potency [16]
active: Potency [17] 24100 nM

COC(=O)C1=C[C@]23C[C@@H](C)CC[C@@H]2[C@@]2(C)CC[C@@H](C(C)C)[C@@](O)(O3)[C@@H]12
inactive: outcome [1] | Potency [20] | Potency [18] | Potency [5] | Potency [6] | Potency [7] | Potency [8] | Potency [9] | Potency [10] | Potency [11] | outcome [12] | Potency [13] | Potency [14] | outcome [15] | outcome [19] | Potency [16] | Potency [17]

O=C1CC(c2ccc(O)cc2)Oc2cc(O)cc(O)c21 (stereo unspecified)
inactive: outcome [1] | Potency [2] | Potency [20] | Potency [3] | Potency [18] | outcome [4] | Potency [5] | Potency [6] | Potency [7] | Potency [8] | Potency [9] | Potency [10] | Potency [11] | outcome [12] | Potency [13] | Potency [14] | outcome [15] | outcome [19] | Potency [16] | Potency [17]

COc1ccc([C@@H]2CC(=O)c3c(cc(O)c(C/C=C(\C)CCC=C(C)C)c3O)O2)cc1
inactive: caspase activation [1] 3.45% [at 9.19 µM] | caspase activation [2] 0.682% [at 9.19 µM] | caspase activation [20] 1.72% [at 9.19 µM] | activation [3] 2.74% [at 9.19 µM] | caspase activation [18] -1.9% [at 9.19 µM] | caspase activation [4] 1.23% [at 9.19 µM] | activity change, negative = inhibition [5] -4.24% [at 11.5 µM] | activity change, negative = inhibition [6] -12.4% [at 11.5 µM] | activity change, negative = cytotoxicity [7] -3.45% [at 9.19 µM] | outcome [8] inactive [at 9.19 µM] | activity change, negative = cytotoxicity [9] -4.45% [at 9.17 µM] | activity change, negative = inhibition [10] -0.0168% [at 9.19 µM] | outcome [11] inactive [at 9.19 µM] | activity change, negative = cytotoxic [12] -2.49% [at 9.19 µM] | activation [13] 3.21% [at 15.3 µM] | outcome [14] inactive [at 11.5 µM] | activity change, negative = inhibition [15] -7.89% [at 11.5 µM] | cytotoxicity (LDH release) [19] -0.251 [at 9.19 µM] | activation (cytotoxicity) [16] -1.61% [at 9.19 µM] | activation (redox signal) [17] -16.9% [at 11.4 µM]
